High-throughput results as filed in PubChem BioAssay.
Rab9 prom act = qHTS Assay for Rab9 Promoter Activators | Huh7 Rab9 promoter-luciferase reporter, luminescence, 24 h | Potency, µM (highest dose often 9.22 µM), hits mostly activators | 320,000 tested, 2.8% active | AID 485297, 2010; further: nearly all actives have a fitted effect of over 60% in size
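Steps: seed 1500 Huh7 Rab9-luc cells per well, rest 2 h at 37 °C; add compound in DMSO; incubate 24 h; add luciferase reagent, 10 min ambient; read luminescence.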
NPC1 prom act = qHTS Assay for NPC1 Promoter Activators; Huh7 NPC1 promoter luciferase reporter, 24 h; Potency, µM (doses to about 9.22 µM), usual class: activators; 320,000 tested, 2.4% active; AID 485313, 2010; further: nearly all actives have a fitted effect of over 60% in size
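Stable NPC1-promoter luciferase Huh7 line; cpd (DMSO) 24 h, 37 °C, 5% CO2; Amplite luciferase reagent 10 min RT; luminescence readout. qHTS format.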
SMN2 splice enh = qHTS Assay for Enhancers of SMN2 Splice Variant Expression | HEK293 SMN2-luciferase splicing reporter, luminescence, 30-36 h | Potency, µM (doses to about 46.1 µM), most hits filed as activators | 210,000 tested, 2.8% active; further: nearly all actives have a fitted effect of over 55% in size
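qHTS luciferase splicing reporter: luminescence rises when SMN2 exon 7 is included in transfected HEK293 cells. Compound exposure lasted 30-36 h at 37C, with 4.5 mM final sodium butyrate as control, followed by a ONE-Glo read.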
FLuc counter = qHTS profiling assay for firefly luciferase inhibitor/activator using purifed enzyme and Km concentrations of substrates (counterscreen for miR-21 project); Luciferin 4-monooxygenase (Photinus pyralis), P08659; purified FLuc, Km substrates, luminescence inhibition; Potency, µM (doses to about 57.5 µM), actives largely listed as inhibitors; 360,000 tested, 6.9% active; AID 588342, 2011; further: nearly all actives have a fitted effect of over 55% in size
Target sequence (P08659 whole entry, looked up): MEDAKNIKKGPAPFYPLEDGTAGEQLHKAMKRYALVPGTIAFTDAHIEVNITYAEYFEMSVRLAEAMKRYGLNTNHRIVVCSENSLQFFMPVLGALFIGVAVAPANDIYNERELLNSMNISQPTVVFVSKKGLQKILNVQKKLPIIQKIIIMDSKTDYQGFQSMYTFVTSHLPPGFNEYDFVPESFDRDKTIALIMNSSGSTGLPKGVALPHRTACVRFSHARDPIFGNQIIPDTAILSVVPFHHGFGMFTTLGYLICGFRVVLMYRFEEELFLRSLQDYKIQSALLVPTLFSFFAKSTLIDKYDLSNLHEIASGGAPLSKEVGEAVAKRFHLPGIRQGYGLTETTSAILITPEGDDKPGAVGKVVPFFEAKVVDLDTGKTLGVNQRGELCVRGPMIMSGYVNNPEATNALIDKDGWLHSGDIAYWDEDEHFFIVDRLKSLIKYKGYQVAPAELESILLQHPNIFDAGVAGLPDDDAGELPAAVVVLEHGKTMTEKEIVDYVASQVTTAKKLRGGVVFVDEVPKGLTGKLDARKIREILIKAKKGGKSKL
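Biochemical qHTS of compounds, final roughly 60 µM downward over six points, against 10 nM purified firefly luciferase using Km concentrations of substrates (10 uM D-luciferin, 10 uM ATP) in Tris acetate pH 7.5 buffer; luminescence output.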
ELG1 DNA repair = qHTS screen for small molecules that inhibit ELG1-dependent DNA repair in human embryonic kidney (HEK293T) cells expressing luciferase-tagged ELG1; HEK293T ELG1-luciferase reporter, luminescence, 16 h; DNA damage induced by 5-fluorouridine; Potency, µM (top dose mostly 46.1 µM), actives largely listed as inhibitors; 330,000 tested, 2.3% active; AID 504467, 2011; further: nearly all actives have a fitted effect of over 55% in size
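Overnight (16 hr) co-exposure of 2,000 cells/well to 5-fluorouridine and compound at 37 °C preceded detection. Luciferase was quantified via ONE-Glo luminescence; loss of signal denotes inhibition.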
ELG1 genotoxic = qHTS screen for small molecules that induce genotoxicity in human embryonic kidney (HEK293T) cells expressing luciferase-tagged ELG1; HEK293T ELG1-luciferase reporter, luminescence, 16 h; Potency, µM (series often up to 46 µM), actives largely listed as activators; 330,000 tested, 1.3% active; further: nearly all actives have a fitted effect of over 60% in size
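DMSO vehicle served as control against compound-treated ELG1-luciferase HEK293T cells; exposure lasted 16 hr at 37 °C and 5% CO2, followed by ONE-Glo luminescence detection after 30 min.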
Large screens that a line does not name were inactive. Hits are enriched below; roughly 9.4% of the tested compounds scored in any of these assays. The call rests on the fitted dose curve; in most records, active means well fitted curve in the direction sought with a large enough effect; inconclusive means small, poorly fitted or top-dose-only effect, or another doubt; inactive means no such curve, though single readings can be large; an effect the other way counts as inactive or inconclusive.

Cc1ccccc1C	none (no result: Rab9 prom act, NPC1 prom act, FLuc counter, ELG1 DNA repair, ELG1 genotoxic)
COc1ccccc1/C=N/NC(=S)NCc1ccco1	none (no result: SMN2 splice enh)
O=c1[nH]nc(SCc2nc3ccccc3s2)n1C1CC1	Rab9 prom act inconclusive, SMN2 splice enh inconclusive, FLuc counter 24µM, ELG1 DNA repair inconclusive, ELG1 genotoxic 21µM
Cc1ccc2c(c1)Sc1c(ccc3ccccc13)N2	Rab9 prom act 2.5µM, NPC1 prom act inconclusive, FLuc counter 12µM, ELG1 DNA repair inconclusive, ELG1 genotoxic inconclusive (no result: SMN2 splice enh)
Oc1ccccc1-c1cc(-c2ccco2)[nH]n1	SMN2 splice enh inconclusive, FLuc counter 9.5µM, ELG1 DNA repair inconclusive, ELG1 genotoxic 5.8µM
Cc1ccc2nc(Nc3ccc(Br)cc3)nc(-c3ccccc3)c2c1	none (no result: Rab9 prom act, NPC1 prom act, ELG1 DNA repair, ELG1 genotoxic)
O=c1oc(-c2ccccc2)nc2sc3c(c12)CCCC3	Rab9 prom act inconclusive, SMN2 splice enh inconclusive, FLuc counter 1.2µM, ELG1 DNA repair inconclusive
CCOc1ccccc1Nc1ncnc2c1cnn2-c1ccc(C)cc1	FLuc counter 15µM (no result: Rab9 prom act, NPC1 prom act, SMN2 splice enh, ELG1 DNA repair, ELG1 genotoxic)
O=S(=O)(c1ccc2ccccc2c1)N1CCN(C(=S)Nc2ccc(F)cc2)CC1	ELG1 DNA repair 18µM
O=C(Nc1ccccc1)Nc1cc(Cl)cc(Cl)c1	Rab9 prom act inconclusive, FLuc counter 27µM
CCc1ccccc1NC(=O)Nc1cccc(F)c1	FLuc counter inconclusive, ELG1 DNA repair inconclusive
COc1ccc(OC)c(CNc2ncc(-c3ccc(Cl)cc3)n2C)c1	none (no result: Rab9 prom act, NPC1 prom act, ELG1 DNA repair, ELG1 genotoxic)
C/C(=N/NC(=O)c1cccs1)c1c(C)[nH]n(-c2nc3ccccc3s2)c1=O	Rab9 prom act 2µM, NPC1 prom act 2µM, SMN2 splice enh 11µM, FLuc counter 0.6µM, ELG1 DNA repair inconclusive, ELG1 genotoxic inconclusive
O=C(CSc1nc(O)c(C2CCCCC2)c(=O)[nH]1)NCC1CCCO1 (stereo not drawn)	FLuc counter 15µM, ELG1 DNA repair inconclusive
COc1ccccc1OCC(=O)Nc1cccc(S(=O)(=O)NC2=NCCCCC2)c1	none (no result: SMN2 splice enh)
COc1ccc(C(C(=O)NCc2ccccc2)N(C(=O)c2snc(C(N)=O)c2N)c2ccccc2OC)cc1 (stereo not drawn)	ELG1 DNA repair 18µM (no result: SMN2 splice enh)
Cc1nn(-c2ccccc2)c(N2CCCC2)c1/C=N/NC(=O)c1cc2ccccc2cc1O	ELG1 DNA repair inconclusive (no result: SMN2 splice enh)
Cc1c2cnn(-c3ccccc3)c(=O)c2c(C)n1CC(=O)NCc1ccccc1Br	none (no result: Rab9 prom act, NPC1 prom act, ELG1 DNA repair, ELG1 genotoxic)
CCc1ccc2nc(N(Cc3cccnc3)C(=O)Cc3ccccc3)sc2c1	none (no result: Rab9 prom act, NPC1 prom act, SMN2 splice enh, ELG1 DNA repair, ELG1 genotoxic)
CN(c1ccc(Cl)cc1)S(=O)(=O)c1nnc(NC(=O)C(C)(C)C)s1	none (no result: SMN2 splice enh)
COC(=O)c1[nH]c2cc(C)ccc2c1NC(=O)CN1CCN(c2ccccc2OC)CC1	SMN2 splice enh inconclusive, ELG1 DNA repair 20.6µM
Cc1cccc(Nc2nnc(SCC(=O)Nc3cccc(S(=O)(=O)N4CCCCC4)c3)s2)c1	FLuc counter 2.69µM, ELG1 DNA repair inconclusive
COc1ccc(S(=O)(=O)Nc2ccc3c(c2)C(=O)N([C@@H](C)CO)C[C@H](C)[C@H](CN(C)S(=O)(=O)c2ccc(F)cc2)O3)cc1	ELG1 DNA repair 21µM (no result: Rab9 prom act, NPC1 prom act, SMN2 splice enh, FLuc counter)
CCOc1ccc(NC(=O)CN2C(=O)C(c3ccccc3)=NC23CCC(C)CC3)cc1 (stereo not drawn)	none (no result: Rab9 prom act, NPC1 prom act, ELG1 DNA repair, ELG1 genotoxic)
CCOc1ccc(NC(=O)c2ccc3c(c2)CCN3S(=O)(=O)CC)cc1	none (no result: Rab9 prom act, NPC1 prom act, SMN2 splice enh, ELG1 DNA repair, ELG1 genotoxic)
COc1cc(C2C(C#N)=C(N)Oc3c2ccc2ccccc32)ccc1OCC(=O)Nc1cccc(C)c1 (stereo not drawn)	ELG1 DNA repair 9.2µM
Cc1nc(C)c(C(=O)Nc2ccc(Oc3ccccc3)cc2)o1	FLuc counter 24µM
